# According to the supplement of paper PMC8728848:
# The sample as a whole holds a higher share of the strongest signals than the screen did.
# Key:
# Experiment in all cases: glycan array binding signal (z-score within array); higher = stronger binding
# Details in all cases: glycan notation: IUPAC condensed, linker removed
# [1] = target: Fuc(a1-2)Gal
# Method in brief: (§1)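 Columns mapping to the same glycan were averaged after glycan names were converted to IUPAC-condensed notation. The data come from 3228 arrays in the Consortium for Functional Glycomics database, limited to those with an available protein sequence. Binding is reported as a within-array Z-score averaged across arrays of one protein sequence and across linkers.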
# [2] = target: Fuc(a1-2)Gal(b1-4)GlcNAc(b1-2)Man(a1-3)[Fuc(a1-2)Gal(b1-4)GlcNAc(b1-2)Man(a1-6)]Man(b1-4)GlcNAc(b1-4)GlcNAc
# Method in brief: as §1
# [3] = target: Fuc(a1-2)[Gal(a1-3)]Gal(b1-3)GlcNAc
# Method in brief: as §1
# [4] = target: Fuc(a1-2)[Gal(a1-3)]Gal(b1-4)GlcNAc
# Method in brief: as §1
# [5] = target: Fuc(a1-2)[GalNAc(a1-3)]Gal
# Method in brief: as §1
# [6] = target: Fuc(a1-2)[GalNAc(a1-3)]Gal(b1-4)GlcNAc(b1-2)Man
# Method in brief: as §1
# [7] = target: Fuc(a1-2)[GalNAc(a1-3)]Gal(b1-4)GlcNAc(b1-2)Man(a1-3)[Fuc(a1-2)[GalNAc(a1-3)]Gal(b1-4)GlcNAc(b1-2)Man(a1-6)]Man(b1-4)GlcNAc(b1-4)GlcNAc
# Method in brief: as §1
# [8] = target: Fuc(a1-2)[GalNAc(a1-3)]Gal(b1-4)GlcNAc(b1-3)GalNAc
# Method in brief: as §1
# [9] = target: Fuc(a1-3)GlcNAc
# Method in brief: as §1
# [10] = target: Fuc(a1-3)[Gal(b1-4)]GlcNAc(b1-2)Man
# Method in brief: as §1
# [11] = target: Fuc(a1-3)[GalNAc(b1-4)]GlcNAc
# Method in brief: as §1
# [12] = target: Gal(a1-3)Gal(b1-3)[Fuc(a1-4)]GlcNAc(b1-2)Man(a1-3)[Gal(a1-3)Gal(b1-3)[Fuc(a1-4)]GlcNAc(b1-2)Man(a1-6)]Man(b1-4)GlcNAc(b1-4)GlcNAc
# Method in brief: as §1
# [13] = target: Gal(a1-3)Gal(b1-4)[Fuc(a1-3)]GlcNAc(b1-2)Man(a1-3)[Gal(a1-3)Gal(b1-4)[Fuc(a1-3)]GlcNAc(b1-2)Man(a1-6)]Man(b1-4)GlcNAc(b1-4)GlcNAc
# Method in brief: as §1
# [14] = target: Gal(a1-4)Gal(b1-3)GlcNAc(b1-2)Man(a1-3)[Gal(a1-4)Gal(b1-3)GlcNAc(b1-2)Man(a1-6)]Man(b1-4)GlcNAc(b1-4)GlcNAc
# Method in brief: as §1
# [15] = target: Gal(a1-4)Gal(b1-4)GlcNAc(b1-3)Gal(b1-4)Glc
# Method in brief: as §1
# [16] = target: Gal(b1-2)Gal
# Method in brief: as §1
# [17] = target: Gal(b1-3)GalNAc(b1-4)Gal(b1-4)Glc
# Method in brief: as §1
# [18] = target: Gal(b1-3)GlcNAc(b1-2)[Gal(b1-3)GlcNAc(b1-6)]Man(a1-6)[Gal(b1-3)GlcNAc(b1-2)Man(a1-3)]Man(b1-4)GlcNAc(b1-4)GlcNAc
# Method in brief: as §1
# [19] = target: Gal(b1-3)GlcNAc6S
# Method in brief: as §1
# [20] = target: Gal(b1-4)GlcNAc(b1-2)Man(a1-3)[GlcNAc(b1-2)Man(a1-6)]Man(b1-4)GlcNAc(b1-4)GlcNAc
# Method in brief: as §1
# [21] = target: Gal(b1-4)GlcNAc(b1-3)Gal(b1-4)GlcNAc(b1-3)Gal(b1-4)GlcNAc(b1-3)Gal(b1-4)GlcNAc(b1-2)[Gal(b1-4)GlcNAc(b1-3)Gal(b1-4)GlcNAc(b1-3)Gal(b1-4)GlcNAc(b1-3)Gal(b1-4)GlcNAc(b1-6)]Man(a1-6)[Gal(b1-4)GlcNAc(b1-3)Gal(b1-4)GlcNAc(b1-3)Gal(b1-4)GlcNAc(b1-3)Gal(b1-4)GlcNAc(b1-2)Man(a1-3)]Man(b1-4)GlcNAc(b1-4)[Fuc(a1-6)]GlcNAc
# Method in brief: as §1
# [22] = target: Gal(b1-4)GlcNAc(b1-3)Gal(b1-4)GlcNAc(b1-3)Gal(b1-4)GlcNAc(b1-3)Gal(b1-4)GlcNAc(b1-3)Gal(b1-4)GlcNAc(b1-2)Man(a1-3)[Gal(b1-4)GlcNAc(b1-3)Gal(b1-4)GlcNAc(b1-3)Gal(b1-4)GlcNAc(b1-3)Gal(b1-4)GlcNAc(b1-3)Gal(b1-4)GlcNAc(b1-2)Man(a1-6)]Man(b1-4)GlcNAc(b1-4)GlcNAc
# Method in brief: as §1
# [23] = target: Gal(b1-4)GlcNAc(b1-3)Gal(b1-4)GlcNAc(b1-3)Gal(b1-4)GlcNAc(b1-3)Gal(b1-4)GlcNAc(b1-3)Gal(b1-4)GlcNAc(b1-2)[Gal(b1-4)GlcNAc(b1-3)Gal(b1-4)GlcNAc(b1-3)Gal(b1-4)GlcNAc(b1-3)Gal(b1-4)GlcNAc(b1-3)Gal(b1-4)GlcNAc(b1-6)]Man(a1-6)[Gal(b1-4)GlcNAc(b1-3)Gal(b1-4)GlcNAc(b1-3)Gal(b1-4)GlcNAc(b1-3)Gal(b1-4)GlcNAc(b1-3)Gal(b1-4)GlcNAc(b1-2)Man(a1-3)]Man(b1-4)GlcNAc(b1-4)[Fuc(a1-6)]GlcNAc
# Method in brief: as §1
# [24] = target: Gal4S(b1-4)GlcNAc
# Method in brief: as §1
binder,measurement,setting,value
"RbmA (Vibrio cholerae), A0A2H4NFB8 (protein) MSNFKGSIMNKRHYYLASCLALLFSTASYAEVDCELQPVIEANLSLNQNQLASNGGYISSQLGIRNESCETVKFKYWLSIKGPEGIYFPAKAVVGVDTAQQESDALTDGRMLNVTRGFWVPEYMADGKYTVSLQVVAENGEVFKANQEFVKGGDLNSLPELNGLTIDIKNQFGINSVESTGGFVPFTIDLNNGREGEAKVEFWMTAVGPDGLIIPVHSREKWMIIAGNTFSKVRGINFDKSYPAGEYTINAQVVDIVSGERVEQLMTVVKK",glycan array binding signal (z-score),[1],0.097
same,glycan array binding signal (z-score),[2],3.71
same,glycan array binding signal (z-score),[3],1.13
same,glycan array binding signal (z-score),[4],-0.42
same,glycan array binding signal (z-score),[5],0.428
same,glycan array binding signal (z-score),[6],-0.393
same,glycan array binding signal (z-score),[7],-0.735
same,glycan array binding signal (z-score),[8],2.25
same,glycan array binding signal (z-score),[9],-0.597
same,glycan array binding signal (z-score),[10],-0.564
same,glycan array binding signal (z-score),[11],-0.002
same,glycan array binding signal (z-score),[12],-0.276
same,glycan array binding signal (z-score),[13],0.837
same,glycan array binding signal (z-score),[14],0.508
same,glycan array binding signal (z-score),[15],0.028
same,glycan array binding signal (z-score),[16],-0.082
same,glycan array binding signal (z-score),[17],0.503
same,glycan array binding signal (z-score),[18],-0.69
same,glycan array binding signal (z-score),[19],-0.734
same,glycan array binding signal (z-score),[20],-0.515
same,glycan array binding signal (z-score),[21],4.03
same,glycan array binding signal (z-score),[22],5.93
same,glycan array binding signal (z-score),[23],7.99
same,glycan array binding signal (z-score),[24],3.32
